The record followed here is PubChem BioAssay (NCATS).

Assay [1] in a line: qHTS of pediatric cancer cell lines to identify multiple opportunities for drug repurposing: Primary screen for Rh18 cells (AID 1347102). Also: % is scaled to controls: 0 for no effect and ±100 for the full control effect; nearly all actives have a fitted effect of over 65% in size. The essentials: (§1)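 Cells (500-1,000/well) in growth media were settled 5 h at 37 degrees C, then given compounds for 48 h. Viability was read as CellTiter-Glo luminescence. Primary runs used MIPE at 11 points (0.78 nM-46 µM) and NPC at 8 points (0.59 nM-46 µM); follow-ups used 11 points.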
For orientation: In qHTS, concentration-response curves come from the screen itself.

Assay [2] can be described thus: qHTS of pediatric cancer cell lines to identify multiple opportunities for drug repurposing: Primary screen for OHS-50 cells (AID 1347103).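 Also: plate controls were DMSO neutral control for no effect and bortezomib positive control for full effect; nearly all actives have a fitted effect of over 40% in size.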 The essentials: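 Cells (500-1,000/well) rested 5 h, then received compounds for 48 h; metabolically active cells were measured by CellTiter-Glo luminescence. Final concentrations spanned up to 46 µM (MIPE, 11-point) or 0.59 nM-46 µM (NPC, 8-point) in primary screens, 11-point in follow-ups.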

A short description of assay [3]: qHTS of pediatric cancer cell lines to identify multiple opportunities for drug repurposing: Primary screen for RD cells (AID 1347104).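 Also: plate controls were DMSO for no effect and bortezomib for full effect; nearly all actives have a fitted effect of over 55% in size.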 The essentials: (§2)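 ATP-based luminescence (CellTiter-Glo) quantifies viability after a 48-hour exposure. Compounds are dosed across 8 or 11 final concentrations; DMSO and 2.3 µM bortezomib serve as controls.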
Assay [4] in a line: qHTS of pediatric cancer cell lines to identify multiple opportunities for drug repurposing: Primary screen for control Hh wild type fibroblast cells (AID 1347106).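 Also: series mostly up to about 46 µM; % is scaled to controls: 0 for no effect and ±100 for the full control effect; a drop in luminescence marks cytotoxicity and a rise apparent proliferation; nearly all actives have a fitted effect of over 55% in size.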 The essentials:
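Viability after 48 h compound treatment at 37C, 500-1,000 cells/well, read as ATP luminescence with CellTiter-Glo. Primary screens used 11-point (MIPE, 0.78 nM-46 µM) or 8-point (NPC, 0.59 nM-46 µM) final concentrations; follow-up screens used 11-point dilutions.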

Assay [5] in a line: qHTS of pediatric cancer cell lines to identify multiple opportunities for drug repurposing: Primary screen for Rh30 cells (AID 1347107). Also: series mostly up to about 46 µM; % is scaled to controls: 0 for no effect and ±100 for the full control effect; nearly all actives have a fitted effect of over 75% in size. The essentials: as §1
The nature of assay [6]: qHTS of pediatric cancer cell lines to identify multiple opportunities for drug repurposing: Primary screen for Rh41 cells (AID 1347108).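 Also: series mostly up to about 46 µM; luminescence drop marks cytotoxic hits; nearly all actives have a fitted effect of over 70% in size.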 Put shortly: as §2
The nature of assay [7]: qHTS of pediatric cancer cell lines to identify multiple opportunities for drug repurposing: Primary screen for MG 63 (6-TG R) cells (AID 1347105). Also: % is scaled to controls: 0 for no effect and ±100 for the full control effect; nearly all actives have a fitted effect of over 50% in size. Put shortly: as §2
Assay [8] is described as follows: qHTS of pediatric cancer cell lines to identify multiple opportunities for drug repurposing: Confirmatory screen for NB1643 cells (AID 1347109).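 Also: plate controls were DMSO for no effect and bortezomib for full effect; nearly all actives have a fitted effect of over 45% in size.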 The essentials:
as §1

Assay [9] can be described thus: qHTS of pediatric cancer cell lines to identify multiple opportunities for drug repurposing: Confirmatory screen for A673 cells (AID 1347110).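 Also: cells exposed to compound for 48 h before the viability read; plate controls were DMSO neutral control for no effect and bortezomib positive control for full effect; nearly all actives have a fitted effect of over 65% in size.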 The essentials:
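Cells plated at 500-1,000/well were treated five hours later with multi-point dilutions up to 46 µM final. After two days, CellTiter-Glo was added and luminescence read.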

The nature of assay [10]: qHTS of pediatric cancer cell lines to identify multiple opportunities for drug repurposing: Confirmatory screen for SK-N-MC cells (AID 1347111).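 Also: cells exposed to compound for 48 h before the readout; nearly all actives have a fitted effect of over 70% in size.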 Also: potency is read from the fitted curve at half-maximal effect.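 As to activity change, negative = cytotoxic: plate controls were DMSO for no effect and bortezomib for full effect.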 Put shortly: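 Metabolically active cells were quantified by ATP-dependent luminescence (CellTiter-Glo, 15 min at room temperature) following 48 h treatment. Cells had been plated at 500-1,000 per well and settled for 5 h beforehand.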

A short description of assay [11]: qHTS of pediatric cancer cell lines to identify multiple opportunities for drug repurposing: Confirmatory screen for BT-12 cells (AID 1347112). Also: % is scaled to controls: 0 for no effect and ±100 for the full control effect; nearly all actives have a fitted effect of over 55% in size. Put shortly: as §1
Assay [12] is described as follows: qHTS of pediatric cancer cell lines to identify multiple opportunities for drug repurposing: Confirmatory screen for DAOY cells (AID 1347114). Also: % is scaled to controls: 0 for no effect and ±100 for the full control effect; nearly all actives have a fitted effect of over 65% in size. Put shortly:
(§3)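 Viability measured as metabolically active cells via CellTiter-Glo luminescence following 48 hours of compound exposure, 11-point dilutions in confirmatory testing. 500-1,000 cells/well plated 5 hours before dosing; controls were DMSO and 2.3 µM bortezomib.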

A short description of assay [13]: qHTS of pediatric cancer cell lines to identify multiple opportunities for drug repurposing: Confirmatory screen for NB-EBc1 cells (AID 1347115).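 Also: cells exposed to compound for 48 h before the viability read; % is scaled to controls: 0 for no effect and ±100 for the full control effect; nearly all actives have a fitted effect of over 45% in size.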 Put shortly: as §1
Assay [14] in a line: qHTS of pediatric cancer cell lines to identify multiple opportunities for drug repurposing: Confirmatory screen for SJ-GBM2 cells (AID 1347116).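 Also: plate controls were DMSO for no effect and bortezomib for full effect; nearly all actives have a fitted effect of over 60% in size.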 Put shortly:
as §3

Assay [15] can be described thus: qHTS of pediatric cancer cell lines to identify multiple opportunities for drug repurposing: Confirmatory screen for BT-37 cells (AID 1347117).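 Also: plate controls were DMSO for no effect and bortezomib for full effect; nearly all actives have a fitted effect of over 55% in size.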 The essentials:
as §1

Assay [16] in a line: qHTS of pediatric cancer cell lines to identify multiple opportunities for drug repurposing: Confirmatory screen for TC32 cells (AID 1347118).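 Also: potency is read from the fitted curve at half-maximal effect; cells exposed to compound for 48 h before the read; nearly all actives have a fitted effect of over 65% in size.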 The essentials: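 Measured quantity: luminescence from CellTiter-Glo, reflecting metabolically active TC32 cells following 48 h of compound. Curves came straight from multi-point titrations, with 8 or 11 points in primary and 11 in confirmatory screening.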

Assay [17] in a line: qHTS of pediatric cancer cell lines to identify multiple opportunities for drug repurposing: Confirmatory screen for MG 63 (6-TG R) cells (AID 1347119). Put shortly:
as §1

The nature of assay [18]: qHTS of pediatric cancer cell lines to identify multiple opportunities for drug repurposing: Confirmatory screen for control Hh wild type fibroblast cells (AID 1347121).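 Also: plate controls were DMSO for no effect and bortezomib for full effect; nearly all actives have a fitted effect of over 70% in size.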 The essentials:
as §1

Assay [19] in a line: qHTS of pediatric cancer cell lines to identify multiple opportunities for drug repurposing: Confirmatory screen for U-2 OS cells (AID 1347122). The settings on record: outcome: dose series up to 45.9 µM. The essentials: as §1

Records with an inconclusive call do not appear. Values without a mark were called inactive. Calls of active or inactive are those of the source. Calls follow the shape of the dose curve; as a rule, active = well fitted curve in the direction sought with a large enough effect; inconclusive = small, poorly fitted or top-dose-only effect, or another doubt; inactive = no such curve, though single readings can be large; an effect the other way counts as inactive or inconclusive.

With `NC(=O)NNc1ccccc1`, the Potency result in assay [1], in assay [2], in [3] and in assay [6] was “inactive” throughout. Further, the call in [4] and in [5] was inactive.

Regarding `Cc1ncc([N+](=O)[O-])n1CC(O)CCl` (centres undefined), the Potency result in assay [1], in assay [2], in [3], in [7] and in assay [6] was “inactive” in each case. The result in [5] was inactive.

For the molecule `C[C@H]1O[C@H](O[C@H]2[C@H](O)[C@@H](O)[C@@H](O[C@H]3[C@H](O)[C@@H](O)[C@H](O)O[C@@H]3CO)O[C@@H]2CO)[C@H](O)[C@@H](O)[C@@H]1N[C@H]1C=C(CO)[C@@H](O)[C@H](O)[C@H]1O`, the Potency result in [1], in [2], in assay [3] and in [6] was “inactive” in each case. The molecule was classed as inactive in [4] and in assay [5].

As for `O=C(O)Cc1sc(-c2ccccc2)nc1-c1ccc(Cl)cc1`, the Potency entry in assay [1], in assay [2], in assay [3], in assay [7] and in assay [6] was “inactive” each time. For the same molecule, the molecule was classed as inactive in [5].

As to `C[C@@H]1C[C@H]2[C@@H]3C[C@H](F)C4=CC(=O)C=C[C@]4(C)[C@@]3(F)[C@@H](O)C[C@]2(C)[C@@]1(O)C(=O)CO`, the Potency result in [1], in [2], in assay [3], in [7], in assay [6] and in [8] was “inactive” each time. The Potency result in assay [9], in assay [11], in assay [13], in assay [14], in assay [15] and in assay [17] was “inactive” in each case. Also, the molecule was classed as inactive in [4], in assay [5], in assay [12], in [18] and in assay [19]. In addition, the Potency was 13.1 µM (active) in assay [10] and 23.3 µM (active) in [16].

Consider `CN1CCOC(c2ccccc2)c2ccccc2C1` (centres undefined), for which the Potency result in assay [1], in [2], in assay [3], in assay [7] and in assay [6] was “inactive” each time. For the same molecule, the molecule was classed as inactive in assay [4] and in assay [5].

As to `Oc1ccc(C(O)CNCCCCCCNCC(O)c2ccc(O)c(O)c2)cc1O` (centres undefined), the Potency result in assay [1], in assay [2], in [3], in assay [7] and in assay [6] was “inactive” each time. The molecule was called inactive in assay [4] and in assay [5].

Take `O=S(=O)(O)NC1CCCCC1`: the Potency result in [1], in assay [2], in assay [3], in assay [7] and in assay [6] was “inactive” in each case. In addition, the molecule was classed as inactive in assay [5].

On to `CCC(=O)c1ccc(O)cc1`, for which the Potency result in [1], in assay [2], in assay [3], in assay [7] and in assay [6] was “inactive” in each case. Also, the molecule was classed as inactive in assay [4] and in [5].

For `O=S(=O)(O)c1cc(I)c(O)c2ncccc12`, the Potency entry in assay [1], in [2], in [3], in [7] and in [6] was “inactive” in each case. Besides, in [5], the molecule was classed as inactive.

`C/C(=C(\CCOP(=O)(O)O)SC(=O)c1ccccc1)N(C=O)Cc1cnc(C)nc1N`: the activity change, negative = cytotoxic in [1] was 28.8% [at 4.84 µM]; in assay [2], 12% [at 6.18 µM]; in assay [3], 3.8% [at 4.84 µM]; in assay [7], -1.82% [at 4.84 µM]; in assay [4] it was 4.64% [at 4.84 µM]; in assay [5] it was 26.4% [at 4.84 µM]. In addition, the activity change, negative = cytotoxic in assay [6] was 27.9% [at 4.84 µM].

Take `CCN(CC)CCNC(=O)c1cc(Cl)c(N)cc1OC`: the Potency result in [1], in assay [2], in [3], in [7], in assay [6] and in assay [8] was “inactive” each time. For the same molecule, the Potency entry in [9], in [10], in assay [11], in assay [13], in assay [15] and in [17] was “inactive” in each case. The result in [4], in assay [5], in [12], in assay [18] and in [19] was inactive.

On to `O=C(Oc1ccccc1C(=O)O)c1ccccc1O`, for which the Potency entry in [1], in [2], in [3], in [7] and in assay [6] was “inactive” each time. In addition, the outcome in assay [4] and in assay [5] was inactive.

As for `CN1[C@@H]2CC[C@H]1CC(OC(=O)C(O)c1ccccc1)C2` (some centres undefined), the Potency result in assay [2], in [3], in assay [7] and in [6] was “inactive” in each case. Moreover, the outcome in assay [4] and in [5] was inactive.

Take `Nc1ccc(S(=O)(=O)NC(=O)c2ccccc2)cc1`: the Potency entry in assay [2], in assay [3], in [7] and in [6] was “inactive” in each case. Also, the molecule was classed as inactive in assay [4] and in [5].
